The list is not random: actives were taken first. Their share in the collection is about 10%.
BAZ2B inh – inhibitors of human BAZ2B bromodomain | Q9UIF8 | AlphaScreen BAZ2B-H3K14Ac peptide displacement | Potency, µM (titrated, usually from 114 µM), usual class: inhibitors | 360,000 compounds, 4.4% hits; further: nearly all actives have a fitted effect of over 60% in size
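AlphaScreen displacement of biotin-H3(5-23)K14Ac peptide (50 nM final) from BAZ2B (50 nM final) in PBS pH 7.4, 0.01% Tween-20; complex preformed 30 min RT, then compounds (top 110 uM) 30 min RT, beads 20 min dark.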
CtBP-E1A inh – CtBP/E1A binding inhibition; activity change, % (concentration not given with the values); 340,000 compounds, 0.49% hits; AlphaScreen GST-E1A/His-CtBP binding, 1536-well; active compounds read low; in the data active means activity change below about -65%; inconclusive means mostly about -30% to -63%
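Steps: dispense buffer (Tris pH 8.0, NaCl 300 mM, TCEP 1 mM, BSA, Tween 20); add 5X protein mix (GST-E1A, His-CtBP, 125 nM each); pin 23 nL compound; 2 h at 37 °C, dark; add 5X beads (50 ug/mL); 1 h; read.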
Six1-Eya2 blk – blocks human Six1 binding to Eya2; Q15475+O00167; AlphaScreen GST-Six1/His-Eya2 binding, biochemical; active compounds read low; activity change, % (no concentration beside the values); 360,000 compounds, 0.56% hits; AID 651725; in the data active means activity change below about -65%; inconclusive means mostly about -30% to -63%
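Compounds are tested against tagged Six1 and Eya2 proteins bridged by glutathione donor and nickel acceptor beads; after a one-hour incubation at 37 °C without light, AlphaScreen emission is recorded.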
HP1b binding inh – blocks HP1-beta chromodomain binding to methylated histone tails; P83916; AlphaScreen HP1-beta / biotin-H3K9me3 peptide binding; Potency, µM (doses to about 114 µM), actives largely listed as inhibitors; 390,000 compounds, 0.56% hits; further: nearly all actives have a fitted effect of over 70% in size
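HP1-beta protein (50 nM final) preincubated 30 min at room temperature with biotinylated H3(1-18)K9me3 peptide (50 nM) in PBS pH 7.4, 0.01% Tween-20, then compound added for 30 min. AlphaScreen streptavidin donor/nickel chelate acceptor beads (10 ug/mL final), 30 min dark, luminescence read.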
G9a inh – blocks human histone lysine methyltransferase G9a. AID 504332. G9a H3K9 monomethylation, AlphaScreen, 2 h. Q96KQ7. 350,000 compounds, 8.8% hits. Potency, µM (series often up to 102 µM), hits mostly inhibitors; further: nearly all actives have a fitted effect of over 75% in size
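Quantitative HTS format: methyltransferase activity on a biotin-tagged H3K9 peptide is measured by AlphaScreen, using a rabbit anti-monomethyl-H3K9 antibody with streptavidin donor and anti-IgG acceptor beads. Final levels are 20 nM enzyme, 500 nM peptide, 20 uM SAM; 2 h RT.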
JMJD2A Tudor – inhibitors of human JMJD2A Tudor domain | O75164 | AlphaScreen JMJD2A-Tudor / H3K4me3 peptide binding | Potency, µM (series often up to 114 µM), hits mostly inhibitors | 390,000 compounds, 4.4% hits; further: nearly all actives have a fitted effect of over 50% in size
Large screens that a line does not name were inactive; ! = repeats disagree. Unless noted, the call rests on the fitted dose curve; in most records, active means well fitted inhibition curve with a large enough effect; inconclusive means small, poorly fitted or top-dose-only effect; inactive means no such curve, though single readings can be large or run the other way.

CCN(CC)CCCNC(=O)c1csc(Nc2cccc3ccccc23)n1	BAZ2B inh inconclusive (no result: G9a inh)
Cc1ccc(C(C(=O)NCC2CCCO2)N(Cc2ccccc2)C(=O)c2ccc(-c3ccccc3)[nH]2)o1 (configuration not stated)	BAZ2B inh 40µM, CtBP-E1A inh inconclusive, JMJD2A Tudor inconclusive
Cn1c(CN2CCCC2)nc2cc(NS(=O)(=O)c3ccccc3)ccc21	none
COc1ccc(C(c2nnnn2CC2CCCO2)N2CCN(c3ccc(F)cc3)CC2)cc1 (configuration not stated)	BAZ2B inh 56µM
CCOc1ccc(CNC(=O)C2Cc3cc(S(=O)(=O)N4CCCCCC4)ccc3N2C(C)=O)cc1 (configuration not stated)	BAZ2B inh inconclusive, G9a inh inconclusive (no result: CtBP-E1A inh, Six1-Eya2 blk)
CCN(CC)CCCNc1cc(C)nc2cc(-c3cccs3)nn12	G9a inh 45µM
CCCCOC(=O)Cn1nnc2sc(-c3ccccc3)cc2c1=O	none (no result: CtBP-E1A inh, Six1-Eya2 blk)
O=C(CCN1C(=O)C2CC=C(Cl)CC2C1=O)NCc1ccccc1 (configuration not stated)	G9a inh 18µM
COc1cc(NC(=S)Nc2cccnc2)cc(OC)c1	G9a inh 15.8µM
N#Cc1c(N)oc(-c2ccco2)c1-c1ccco1	BAZ2B inh inconclusive, G9a inh 45µM, JMJD2A Tudor inconclusive
Cc1ccc(C)c(SCC(=O)Nc2oc(C)c3c(C)n[nH]c(=O)c23)c1	G9a inh 39.8µM
Cc1csc2c(=O)sc(NC(=O)c3ccco3)nc12	G9a inh 50µM
COc1cccc2sc(N(CCCN(C)C)C(=O)c3ccc(S(=O)(=O)N4CCCc5ccccc54)cc3)nc12	BAZ2B inh 40µM, JMJD2A Tudor inconclusive (no result: G9a inh)
COc1ccc(NC(=O)Nc2nnc(N(CC(C)C)CC(C)C)s2)c(OC)c1	G9a inh inconclusive (no result: CtBP-E1A inh, Six1-Eya2 blk)
CN(C)c1ccc(C2Nc3cccc4cccc(c34)N2)cc1	BAZ2B inh inconclusive, HP1b binding inh inconclusive, G9a inh 39.8µM, JMJD2A Tudor inconclusive
Cc1ccc2c(c1)c1c3n2CCN(CC#N)C3CCC1 (configuration not stated)	BAZ2B inh inconclusive
COc1ccc(NC(=O)c2cc3c([nH]c2=O)CC(c2ccccc2)CC3=O)cc1 (configuration not stated)	none (no result: CtBP-E1A inh, Six1-Eya2 blk)
Cc1nonc1C(=O)N1CCCC(Nc2ccc(C(C)C)cc2)C1 (configuration not stated)	BAZ2B inh inconclusive, G9a inh 35.5µM (no result: CtBP-E1A inh)
CCn1c(COc2cccc(C)c2)nnc1SCC(=O)NC1CCCC1	JMJD2A Tudor inconclusive
Cc1ccc(N(Cc2cccs2)C(=O)C(C)Oc2ccc(Cl)c(C)c2)cc1 (configuration not stated)	none (no result: CtBP-E1A inh, Six1-Eya2 blk)
CC(=O)c1ccc(NS(=O)(=O)c2ccc(Br)s2)cc1	none (no result: CtBP-E1A inh, Six1-Eya2 blk)
COc1ccc(/C=N/NC(=O)CN(Cc2ccccc2)S(=O)(=O)c2ccc3c(c2)OCCO3)cc1	Six1-Eya2 blk -65
COC(=O)C1=C(NC(=O)C2CCCCC2)CCS1	BAZ2B inh inconclusive, G9a inh 1.8µM, JMJD2A Tudor inconclusive
Cc1ccc(Cn2c(C)c3cnn(CC(=O)N4CCN(c5cc(C)ccc5C)CC4)c(=O)c3c2C)cc1	none (no result: CtBP-E1A inh, Six1-Eya2 blk)
Cc1cc(Cl)cc(C)c1OCCn1ccnc1	none
COc1ccc(Cn2c(SCc3ccccc3C)nc3cc(OC)c(OC)cc3c2=N)cc1	BAZ2B inh inconclusive, G9a inh 40µM (no result: CtBP-E1A inh, Six1-Eya2 blk, HP1b binding inh, JMJD2A Tudor)
CCOC(=O)/C=C1/N(C)c2ccccc2C1(C)C	none
CCCCNc1cc(C(=O)O)cc(S(N)(=O)=O)c1Oc1ccccc1	none
c1ccc(-c2nnc(-c3ccco3)n2-c2ccccc2)cc1	none
FC(F)(F)c1ccc(Cl)c(-n2c(Cc3cccs3)n[nH]c2=S)c1	BAZ2B inh inconclusive, JMJD2A Tudor inconclusive (no result: CtBP-E1A inh, G9a inh)
CN(C)c1ccc(/C=C/C=C2/SC(=S)N(c3ccccc3)C2=O)cc1	BAZ2B inh inconclusive, CtBP-E1A inh -66, Six1-Eya2 blk -69, G9a inh inconclusive, JMJD2A Tudor 5.6µM
Cc1cc(C)cc(NC(=O)CN(C)S(=O)(=O)c2ccc3c(c2)CCC(=O)N3)c1	none (no result: CtBP-E1A inh, Six1-Eya2 blk)
Cn1nc(-c2ccccc2)c2cc(C(=O)O)sc21	CtBP-E1A inh inconclusive, Six1-Eya2 blk inconclusive, G9a inh inconclusive
Cc1cccc(NC(=O)C2CCN(C(=O)c3ccc(F)cc3)CC2)n1	none

From PubChem
